# Source: PubChem BioAssay (Tox21)
# Records with an inconclusive call do not appear. A call without a number means that no potency is given here. Where a structure was tested more than once in an assay, its records may differ in their call. The source made the active and inactive calls. The call rests on the fitted dose curve; in most records, active means well fitted activation curve with a large enough effect in the signal ratio in the repeat runs (not every such curve was filed as active); inconclusive means weak or mixed curves; inactive means flat fitted curve, though single readings scatter; the % refers to the signal ratio.
# Assay: qHTS assay to identify small molecule agonists of H2AX (AID 1224845)
# Details: CHO-K1 phospho-H2AX Ser139 HTRF, 3 h; series mostly up to 154 µM; activation (H2AX phosphorylation): at the top concentration
# Text: National Center for Advancing Translational Sciences [NCATS]
# NIH Chemical Genomics Center [NCGC]
# U.S. Environmental Protection Agency [EPA]
# National Institutes of Environmental Health Sciences [NIEHS]
# National Toxicology Program [NTP]
# U.S. Food and Drug Administration [FDA]
# HTRF phospho-H2AX (Ser139) assay (Cisbio Bioassays, US) enables the quantitative detection of the histone variant H2AX when phosphorylated on serine 139. When double-stranded DNA breaks, either by ionizing radiation or endogenous physiological processes, H2AX becomes phosphorylated at Ser139. This phospho-Ser139 serves as a sensitive biomarker for the detection of such breaks, localizing the site of DNA repair. So, HTRF phospho-H2AX Ser139 is a pertinent assay to study genome stability, the cell cycle, DNA repair, and it serves as a biomarker for cancer, and to understand aging. Wild type CHO-K1 cells were used to identify the inducers of Phospho-H2AX Ser 139 from the Tox21 10K compound collections.
# Tox21 Assay Protocol Summary:
# The CHO-K1 cells suspended in culture medium containing 10% FBS were dispensed at 1000 cells/ 3 ul/well in 1536-well white wall/solid bottom plates (Greiner Bio-One North America, NC) using a Multidrop Combi (Thermo Fisher Scientific Inc., Waltham, MA). After the assay plates were incubated at 37C overnight, 23 nl of compounds at 15 concentrations (from 5-48 columns) or positive control (from 1 to 4 columns) were transferred to the assay plates using a Pintool station (Wako, San Diego, CA) into each well resulting in a final DMSO concentration of 0.76%. After 3hr incubation at 37C, 1 uL/well Supplemented Lysis buffer (diluted 100 fold blocking reagent in lysis buffer) (HTRF Phospho-H2A.X (S139) Assay kit from Cisbio US Inc., Bedford, MA) was added using a Flying Reagent Dispenser (FRD) (Aurora Discovery, CA). After 10sec spin at 1000 rpm in a plate centrifuge, the assay plates were incubated at room temperature for 30 min. Then followed by the addition of 1 uL/well detection buffer (containing a mixture of two antibodies, one labeled with cryptate, Anti pH2AX (S139)-K and another labeled with d2, Anti H2AX-d2) using FRD. After incubation at room temperature for 24 hr, the time resolved fluorescence at excitation 320 nm and emissions at 665 nm and 620 nm was measured using an Envision plate reader (PerkinElmer, Waltham, MA).
# Potency means the concentration at half of the fitted maximal effect.
Structure (SMILES),Potency,activation (H2AX phosphorylation)
COC(=O)Nc1cccc(OC(=O)Nc2cccc(C)c2)c1,inactive,
O=C(O)C1C(C(=O)O)C2(Cl)C(Cl)=C(Cl)C1(Cl)C2(Cl)Cl (stereo not given),inactive,
Clc1cnc(Oc2ccc(Oc3ncc(Cl)cc3Cl)cc2)c(Cl)c1,,0.145% [at 70.9 µM] (inactive)
[N-]=[N+]=CC(=O)OC[C@H](N)C(=O)O,inactive,
C=CC#N,inactive,
OC[C@@H](O)[C@H]1O[C@@H]2O[C@H](C(Cl)(Cl)Cl)O[C@@H]2[C@H]1O,inactive,
C=C(C)C(=O)OCC(CC)CCCC (stereo not given),,-1.59% (inactive)
CN(C)NC(=O)CCC(=O)O,inactive,
Cc1cccc(C)c1N,inactive,
Cl/C=C/Cl,inactive,
c1ccc2c(c1)CCCC2,inactive,
CCSC(=O)N1CCCCCC1,inactive,
COS(=O)(=O)OC,inactive,
O=[N+]([O-])c1ccc(Cl)cc1,inactive,
CNCC(O)c1ccc(O)cc1 (stereo not given),inactive,
Oc1ccc(Cl)cc1,inactive,
O=S(=O)(O)OOS(=O)(=O)O,inactive,
Cc1cc(O)ccc1Cl,inactive,
OCCCCO,inactive,
CNC(=O)O/N=C/C(C)(C)SC,inactive,

Structure (SMILES),Potency,activation (H2AX phosphorylation)
NNc1ccccc1,,-0.362% [at 70.9 µM] (inactive)
O=C(O)c1cc(Oc2ccc(C(F)(F)F)cc2Cl)ccc1[N+](=O)[O-],inactive,
Nc1cc(Cl)cc(Cl)c1,inactive,
O=[N+]([O-])c1cc([As](=O)(O)O)ccc1O,inactive,
CCNc1nc(Cl)nc(NC(C)C)n1,inactive,
C=CC(=O)OCC(CC)CCCC (stereo not given),inactive,
Cc1ccccc1N,inactive,
Nc1ccc([As](=O)(O)O)cc1,inactive,
CC(C)(C)C(=O)CCl,inactive,
C/C=C/c1ccc2c(c1)OCO2,inactive,
N#Cc1cccc(C#N)c1,inactive,
CC(C)c1cccc(C(C)C)c1O,inactive,
N#CN=C(N)N,inactive,
COc1nc(NC(C)C)nc(NC(C)C)n1,inactive,
CN(C)CCC#N,inactive,
Nc1cccc(Cl)c1,inactive,
CC[N+](=O)[O-],inactive,
CNC(=O)Oc1cccc2ccccc12,99.8 µM (active) and inactive,
CC(=O)C1CCOC1=O (stereo not given),inactive,
COP(=S)(OC)Oc1ccc(SC)c(C)c1,inactive,
